Bioassay records as filed in PubChem BioAssay.
KB-3-1 cytotox – kills parental KB-3-1 adenocarcinoma cells. KB-3-1 viability, CellTiter-Glo ATP luminescence, 72 h. Potency, µM (top dose mostly 46.1 µM), usual class: cytotoxic. 1.4% of 400,000 active. AID 1347075; note: nearly all actives have a fitted effect of over 60% in size
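72 h, 37 °C compound treatment of KB-3-1 parental cells; CellTiter-Glo added, 10 min, luminescence read. Data corrected against DMSO-only plates and normalized before curve fitting.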
MCF10A rereplic – induces DNA re-replication in MCF 10a normal breast cells. MCF 10A DNA re-replication, Hoechst nuclear intensity, 48 h. Potency, µM (highest dose often 46.1 µM), most hits filed as activators. 2.9% of 350,000 active; note: nearly all actives have a fitted effect of over 50% in size
HT1080NT lethal – kills 2HG-producing HT-1080-NT fibrosarcoma cells; HT-1080-NT fibrosarcoma viability, CellTiter-Glo ATP luminescence, 48 h; Potency, µM (highest dose often 46.1 µM), usual class: cytotoxic; 1.6% of 360,000 active; AID 686970;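 note: NT is the 2HG producing partner of a matched IDH1 knockdown line; nearly all actives have a fitted effect of over 55% in size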
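Toxicity toward the 2HG-producing NT line was scored as %Activity, normalised to DMSO and no-cell wells, from CellTiter-Glo luminescence after 48 hours' treatment.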
SW480 rerep – induces DNA re-replication in SW480 colon adenocarcinoma cells. SW480 DNA re-replication, Hoechst DNA content imaging, 48 h. Potency, µM (series often up to 46.1 µM), most hits filed as activators. 1.8% of 340,000 active. AID 624297; note: nearly all actives have a fitted effect of over 55% in size
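250 cells/well; 23 nL cpd via pin tool; 48 hr, 37 C, 5% CO2; Hoechst 40 min; imager read of total nuclear intensity, ex 405/em 500-530 nm.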
HT1080 IDH1KD tx – toxicity to HT-1080 IDH1 knockdown cells (counter line); HT-1080 IDH1 knockdown viability, ATP luminescence, 48 h; Potency, µM (top dose mostly 46.1 µM), actives largely listed as cytotoxic; AID 686971; 2% of 360,000 active
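HT-1080-IDH1KD cells (IDH1 knocked down), 750/well in RPMI with 5% FBS, treated with compound 48 h at 37 degrees C. Viability by CellTiter-Glo luminescence, normalised to DMSO and no-cell wells; concentration-response curves classed.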
KB-V1 MDR tox – kills drug-selected multidrug resistant KB-V1 cells | KB-V1 MDR cells viability, CellTiter-Glo, 72 h | Potency, µM (top dose mostly 46.1 µM), actives largely listed as cytotoxic | 3.4% of 400,000 active; note: nearly all actives have a fitted effect of over 60% in size
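KB-V1 MDR subline cells in DMEM (phenol-red free, 10% FBS) exposed to compounds in qHTS concentration series for 72 h at 37 degrees C. Viability read by CellTiter-Glo luminescence; concentration-effect curves fitted after normalization and correction.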
Of the large screens only hits and unclear results are named; the others gave an inactive call. Hits are enriched below; roughly 7.9% of the tested compounds scored in any of these assays. Calls come from the whole dose curve; as a rule, active = well fitted curve in the direction sought with a large enough effect; inconclusive = small, poorly fitted or top-dose-only effect, or another doubt; inactive = no such curve, though single readings can be large; an effect the other way counts as inactive or inconclusive.

S=C(NCc1ccccc1)NCC1COc2ccccc2O1 (stereo unspecified)	KB-3-1 cytotox inconclusive, HT1080NT lethal inconclusive, HT1080 IDH1KD tx inconclusive
CN1CCN(Cc2nc3ccccc3n2C)CC1	none
COc1cc2cc(c1Cl)N(C)C(=O)CC(OC(=O)C(C)N(C)C(C)=O)C1(C)OC1C(C)C1CC(O)(NC(=O)O1)C(OC)C=CC=C(C)C2 (stereo unspecified)	KB-3-1 cytotox inconclusive, MCF10A rereplic inconclusive, HT1080NT lethal 0.0041µM, SW480 rerep inconclusive, HT1080 IDH1KD tx inconclusive, KB-V1 MDR tox 0.461µM
C=CCc1cc(OC)c2c(c1)OCO2	none
COC(=O)C1=C(c2ccccc2OCc2ccccc2)C[C@@H]2CC[C@H]1N2C(=O)NCCc1ccc(F)cc1	KB-3-1 cytotox inconclusive, HT1080NT lethal inconclusive, SW480 rerep 5.8µM
NCC(=O)c1cccc([N+](=O)[O-])c1	none (no result: MCF10A rereplic, HT1080NT lethal, SW480 rerep, HT1080 IDH1KD tx)
COc1cc(C2c3cc4c(c(O)c3CC3COC(=O)C32)OCO4)cc(OC)c1O (stereo unspecified)	KB-3-1 cytotox 0.0164µM, KB-V1 MDR tox 0.184µM (no result: MCF10A rereplic, HT1080NT lethal, SW480 rerep, HT1080 IDH1KD tx)
COC(=O)C1=C(c2cc3ccccc3s2)C[C@@H]2CC[C@H]1N2C(=O)NCC1CC1	none
CC(C)n1c(/C=C/[C@@H](O)C[C@@H](O)CC(=O)O)c(-c2ccc(F)cc2)c2ccccc21	KB-3-1 cytotox 14.6µM, HT1080NT lethal 1.46µM, HT1080 IDH1KD tx 1.46µM, KB-V1 MDR tox 18.4µM
O=C1NC2C(=CC(O)C(O)C2O)c2cc3c(cc21)OCO3 (stereo unspecified)	KB-3-1 cytotox 3.3µM, MCF10A rereplic inconclusive, HT1080NT lethal inconclusive, HT1080 IDH1KD tx 1.2µM, KB-V1 MDR tox 2.3µM
O=C1NC2C(O)C(O)C(O)C(O)C2c2cc3c(c(O)c21)OCO3 (stereo unspecified)	KB-3-1 cytotox inconclusive, HT1080NT lethal 0.46µM, HT1080 IDH1KD tx 0.23µM, KB-V1 MDR tox 0.52µM
CC/C(=C\C=C\[C@@H]1C=C[C@@H]2CCC[C@H]2[C@@H]1C(=O)c1ccc[nH]1)[C@@H]1O[C@@H]([C@@H](C)C(=O)O)CC[C@@H]1C	KB-3-1 cytotox inconclusive, MCF10A rereplic inconclusive, HT1080NT lethal 10.3µM, SW480 rerep inconclusive, HT1080 IDH1KD tx 8.2µM, KB-V1 MDR tox inconclusive
Cn1c(NN=O)nc2ccccc21	KB-3-1 cytotox inconclusive, HT1080NT lethal inconclusive, SW480 rerep inconclusive, HT1080 IDH1KD tx 4.61µM
CCCC(C)C1(CC)C(=O)NC(=O)NC1=O (stereo unspecified)	none (no result: KB-3-1 cytotox, HT1080NT lethal, HT1080 IDH1KD tx, KB-V1 MDR tox)
Cc1nn(Cc2ccccc2)c(Cl)c1C(=O)OCC(=O)Nc1cccc2ccccc12	KB-3-1 cytotox inconclusive, MCF10A rereplic inconclusive, KB-V1 MDR tox 16µM
c1ccc(-c2nn(-c3ccccc3)[n+](-c3ccccc3)n2)cc1	KB-3-1 cytotox 7.31µM, HT1080 IDH1KD tx inconclusive
COC(=O)C1=C(c2cc3ccccc3s2)C[C@@H]2CC[C@H]1N2C(=O)NCc1ccc(C(F)(F)F)cc1	KB-3-1 cytotox inconclusive, MCF10A rereplic inconclusive, HT1080NT lethal inconclusive, HT1080 IDH1KD tx inconclusive, KB-V1 MDR tox 18.4µM
C/C=C(\C)C(=O)N[C@@H](c1ccccc1)[C@@H](O)C(=O)O[C@H]1C[C@@]2(O)[C@@H](OC(=O)c3ccccc3)C3[C@](C)(C(=O)[C@H](OC(C)=O)C(=C1C)C2(C)C)[C@H](O)C[C@H]1OC[C@@]31OC(C)=O (stereo partly specified)	KB-3-1 cytotox 0.0073µM, MCF10A rereplic 0.231µM, HT1080NT lethal 0.0461µM, SW480 rerep 1.46µM, HT1080 IDH1KD tx 0.0052µM, KB-V1 MDR tox inconclusive
COc1ccc(Cn2c(=O)oc3ccc(C)cc32)cc1OC	SW480 rerep inconclusive, KB-V1 MDR tox inconclusive
O=C1OC(=O)C2C1[C@@H]1CC[C@H]2O1 (stereo partly specified)	KB-3-1 cytotox inconclusive, MCF10A rereplic inconclusive, HT1080NT lethal inconclusive, HT1080 IDH1KD tx inconclusive
O=C(CCc1nc(C2=CCN(Cc3cccc(Cl)c3)CC2)no1)Nc1ccccc1F	none (no result: MCF10A rereplic, HT1080NT lethal, SW480 rerep, HT1080 IDH1KD tx)
O=c1c(C=NCCN2CCNCC2)c(O)n(C2CCCCC2)c(=O)n1C1CCCCC1	MCF10A rereplic inconclusive, HT1080NT lethal 20µM, SW480 rerep inconclusive, HT1080 IDH1KD tx inconclusive, KB-V1 MDR tox inconclusive
O=C(Nc1ccc(F)cc1)Oc1ccc[nH]c1=O	HT1080NT lethal inconclusive, HT1080 IDH1KD tx 21µM
CCC1(c2ccccc2)CCC(=O)NC1=O (stereo unspecified)	none (no result: KB-3-1 cytotox, HT1080NT lethal, HT1080 IDH1KD tx, KB-V1 MDR tox)
COP(=O)(OC)c1nc(-c2cccc3ccccc23)oc1NCCc1ccccc1	MCF10A rereplic 20.6µM, HT1080NT lethal inconclusive, SW480 rerep inconclusive, HT1080 IDH1KD tx inconclusive, KB-V1 MDR tox inconclusive
